The source of these data is ChEMBL document CHEMBL1961873, “Compounds: GSK PKIS; Assays: Nanosyn kinase panel” (2012).

For orientation: inhibition means the drop in the measured response relative to a control, in per cent.

Assay [1] addresses Calcium/calmodulin-dependent protein kinase type II subunit alpha (Homo sapiens) (UniProt Q9UQM7). As to conditions: at 1 µM.
For assay [2], the target named is Calcium/calmodulin-dependent protein kinase type II subunit delta (Homo sapiens) (UniProt Q13557). Particulars: at 0.1 µM.
Calcium/calmodulin-dependent protein kinase type II subunit delta (Homo sapiens), sequence (Q13557 whole entry): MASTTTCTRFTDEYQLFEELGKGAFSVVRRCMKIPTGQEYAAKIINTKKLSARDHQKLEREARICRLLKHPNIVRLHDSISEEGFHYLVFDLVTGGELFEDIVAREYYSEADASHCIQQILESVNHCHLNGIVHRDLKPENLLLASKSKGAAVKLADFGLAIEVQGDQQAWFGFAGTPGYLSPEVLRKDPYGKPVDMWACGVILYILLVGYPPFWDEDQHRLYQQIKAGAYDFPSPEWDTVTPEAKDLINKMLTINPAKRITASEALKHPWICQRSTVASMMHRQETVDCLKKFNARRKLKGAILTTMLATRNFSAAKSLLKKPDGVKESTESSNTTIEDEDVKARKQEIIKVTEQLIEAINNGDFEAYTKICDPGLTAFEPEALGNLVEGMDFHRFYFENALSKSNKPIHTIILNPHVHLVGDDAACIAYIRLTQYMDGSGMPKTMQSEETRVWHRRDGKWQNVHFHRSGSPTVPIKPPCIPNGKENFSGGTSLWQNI
For assay [3] the target is unchanged. Particulars: at 1 µM.
The target in assay [4] is T1, Calcium/calmodulin-dependent protein kinase type IV (Homo sapiens) (UniProt Q16566).
T1 sequence (whole entry): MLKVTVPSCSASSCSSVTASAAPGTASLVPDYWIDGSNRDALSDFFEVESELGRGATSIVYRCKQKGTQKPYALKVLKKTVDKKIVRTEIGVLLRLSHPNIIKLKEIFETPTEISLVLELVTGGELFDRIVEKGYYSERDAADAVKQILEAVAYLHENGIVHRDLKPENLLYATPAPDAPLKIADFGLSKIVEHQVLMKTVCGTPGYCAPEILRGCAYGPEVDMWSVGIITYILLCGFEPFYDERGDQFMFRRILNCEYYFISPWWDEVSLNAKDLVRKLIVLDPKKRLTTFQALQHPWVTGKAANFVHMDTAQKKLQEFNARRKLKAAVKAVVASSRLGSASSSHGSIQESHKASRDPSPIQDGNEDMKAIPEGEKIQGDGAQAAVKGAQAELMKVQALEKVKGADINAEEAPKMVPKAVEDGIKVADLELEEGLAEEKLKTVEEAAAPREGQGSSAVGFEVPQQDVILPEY
Particulars: at 0.1 µM.

Assay [5] concerns the target T1, Calcium/calmodulin-dependent protein kinase type IV (Homo sapiens). As to conditions: at 1 µM.
In assay [6] the target is T2, Serine/threonine-protein kinase Chk1 (Homo sapiens) (UniProt O14757).
T2 sequence (whole entry): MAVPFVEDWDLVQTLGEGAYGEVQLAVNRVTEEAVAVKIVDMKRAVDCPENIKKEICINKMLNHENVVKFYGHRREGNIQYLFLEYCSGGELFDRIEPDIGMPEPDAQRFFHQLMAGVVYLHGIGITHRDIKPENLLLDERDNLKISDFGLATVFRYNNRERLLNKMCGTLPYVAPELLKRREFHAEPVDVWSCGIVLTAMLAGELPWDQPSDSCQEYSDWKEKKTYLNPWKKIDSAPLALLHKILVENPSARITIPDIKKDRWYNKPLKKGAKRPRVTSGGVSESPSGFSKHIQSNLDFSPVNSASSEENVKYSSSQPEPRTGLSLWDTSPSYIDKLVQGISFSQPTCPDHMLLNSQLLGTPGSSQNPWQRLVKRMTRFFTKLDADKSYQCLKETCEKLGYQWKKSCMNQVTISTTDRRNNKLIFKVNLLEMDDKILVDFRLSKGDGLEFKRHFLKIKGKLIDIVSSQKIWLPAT
Particulars: at 0.1 µM.

Assay [7] addresses T2, Serine/threonine-protein kinase Chk1 (Homo sapiens). Particulars: at 1 µM.
Assay [8] deals with Serine/threonine-protein kinase Chk2 (Homo sapiens) (UniProt O96017). As to conditions: at 0.1 µM.
Serine/threonine-protein kinase Chk2 (Homo sapiens), sequence (O96017 whole entry): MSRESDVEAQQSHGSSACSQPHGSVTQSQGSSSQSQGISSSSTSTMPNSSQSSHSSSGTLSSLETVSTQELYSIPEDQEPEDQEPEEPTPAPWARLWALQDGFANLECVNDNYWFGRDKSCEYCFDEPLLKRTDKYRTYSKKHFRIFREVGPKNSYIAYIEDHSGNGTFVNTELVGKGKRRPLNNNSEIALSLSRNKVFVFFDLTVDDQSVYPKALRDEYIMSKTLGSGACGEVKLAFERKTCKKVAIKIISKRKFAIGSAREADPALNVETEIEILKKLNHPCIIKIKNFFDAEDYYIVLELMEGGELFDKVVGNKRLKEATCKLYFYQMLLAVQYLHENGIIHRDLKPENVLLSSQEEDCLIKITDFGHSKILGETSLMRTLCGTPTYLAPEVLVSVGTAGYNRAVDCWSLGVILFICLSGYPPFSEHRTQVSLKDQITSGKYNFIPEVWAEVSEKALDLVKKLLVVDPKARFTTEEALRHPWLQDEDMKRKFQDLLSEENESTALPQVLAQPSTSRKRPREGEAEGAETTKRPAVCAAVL
The target is the same in assay [9]. As to conditions: at 1 µM.
Assay [10] addresses Death-associated protein kinase 1 (Homo sapiens) (UniProt P53355). As to conditions: at 0.1 µM.
Assay [11] shares this target. As to conditions: at 1 µM.
Assay [12] has as its target T3, Serine/threonine-protein kinase DCLK2 (Homo sapiens) (UniProt Q8N568).
T3 sequence (whole entry): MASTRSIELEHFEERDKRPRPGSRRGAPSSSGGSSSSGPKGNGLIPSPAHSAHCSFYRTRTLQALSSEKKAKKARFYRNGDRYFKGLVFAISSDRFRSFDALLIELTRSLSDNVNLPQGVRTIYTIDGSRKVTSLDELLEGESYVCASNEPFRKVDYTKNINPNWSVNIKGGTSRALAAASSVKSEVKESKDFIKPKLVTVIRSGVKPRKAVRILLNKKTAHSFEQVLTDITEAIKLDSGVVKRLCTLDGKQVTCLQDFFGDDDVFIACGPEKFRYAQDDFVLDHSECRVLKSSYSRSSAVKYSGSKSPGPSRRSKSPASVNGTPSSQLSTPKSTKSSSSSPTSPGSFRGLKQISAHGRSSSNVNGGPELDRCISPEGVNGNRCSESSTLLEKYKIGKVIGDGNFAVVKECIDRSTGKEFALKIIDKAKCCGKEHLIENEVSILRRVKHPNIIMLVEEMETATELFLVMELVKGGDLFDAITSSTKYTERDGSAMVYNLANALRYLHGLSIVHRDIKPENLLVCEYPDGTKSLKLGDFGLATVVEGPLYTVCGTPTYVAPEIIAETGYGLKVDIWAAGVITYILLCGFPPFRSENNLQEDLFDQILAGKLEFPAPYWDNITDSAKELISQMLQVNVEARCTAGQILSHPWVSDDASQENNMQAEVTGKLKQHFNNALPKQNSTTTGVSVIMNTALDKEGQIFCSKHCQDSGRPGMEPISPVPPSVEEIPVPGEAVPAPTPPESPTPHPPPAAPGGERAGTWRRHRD
As to conditions: at 0.1 µM.

Assay [13] addresses T3, Serine/threonine-protein kinase DCLK2 (Homo sapiens). As to conditions: at 1 µM.
The target of assay [14] is MAP kinase-activated protein kinase 2 (Homo sapiens) (UniProt P49137). As to conditions: at 0.1 µM.
MAP kinase-activated protein kinase 2 (Homo sapiens), sequence (P49137 whole entry, looked up): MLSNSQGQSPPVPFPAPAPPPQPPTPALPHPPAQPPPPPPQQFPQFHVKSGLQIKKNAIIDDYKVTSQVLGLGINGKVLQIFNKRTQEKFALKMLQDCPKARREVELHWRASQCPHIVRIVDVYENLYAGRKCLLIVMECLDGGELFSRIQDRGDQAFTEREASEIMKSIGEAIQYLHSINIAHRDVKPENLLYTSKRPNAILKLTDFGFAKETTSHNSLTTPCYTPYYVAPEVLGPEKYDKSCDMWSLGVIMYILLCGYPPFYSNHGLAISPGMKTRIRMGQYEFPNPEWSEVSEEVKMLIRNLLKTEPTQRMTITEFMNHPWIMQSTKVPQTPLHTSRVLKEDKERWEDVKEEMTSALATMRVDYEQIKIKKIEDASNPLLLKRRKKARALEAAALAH
For assay [15] the target is unchanged. As to conditions: at 1 µM.
Assay [16] addresses MAP kinase-activated protein kinase 3 (Homo sapiens) (UniProt Q16644). As to conditions: at 0.1 µM.
For assay [17] the target is unchanged. As to conditions: at 1 µM.
Assay [18] addresses Serine/threonine-protein kinase MARK1 (Homo sapiens) (UniProt Q9P0L2). Particulars: at 0.1 µM.
The target is the same in assay [19]. As to conditions: at 1 µM.
The target of assay [20] is MAP/microtubule affinity-regulating kinase 3 (Homo sapiens) (UniProt P27448). Particulars: at 0.1 µM.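 Further: mean percent inhibition of MARK3 kinase activity, measured within the GSK PKIS screening panel.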
MAP/microtubule affinity-regulating kinase 3 (Homo sapiens), sequence (P27448 whole entry, looked up): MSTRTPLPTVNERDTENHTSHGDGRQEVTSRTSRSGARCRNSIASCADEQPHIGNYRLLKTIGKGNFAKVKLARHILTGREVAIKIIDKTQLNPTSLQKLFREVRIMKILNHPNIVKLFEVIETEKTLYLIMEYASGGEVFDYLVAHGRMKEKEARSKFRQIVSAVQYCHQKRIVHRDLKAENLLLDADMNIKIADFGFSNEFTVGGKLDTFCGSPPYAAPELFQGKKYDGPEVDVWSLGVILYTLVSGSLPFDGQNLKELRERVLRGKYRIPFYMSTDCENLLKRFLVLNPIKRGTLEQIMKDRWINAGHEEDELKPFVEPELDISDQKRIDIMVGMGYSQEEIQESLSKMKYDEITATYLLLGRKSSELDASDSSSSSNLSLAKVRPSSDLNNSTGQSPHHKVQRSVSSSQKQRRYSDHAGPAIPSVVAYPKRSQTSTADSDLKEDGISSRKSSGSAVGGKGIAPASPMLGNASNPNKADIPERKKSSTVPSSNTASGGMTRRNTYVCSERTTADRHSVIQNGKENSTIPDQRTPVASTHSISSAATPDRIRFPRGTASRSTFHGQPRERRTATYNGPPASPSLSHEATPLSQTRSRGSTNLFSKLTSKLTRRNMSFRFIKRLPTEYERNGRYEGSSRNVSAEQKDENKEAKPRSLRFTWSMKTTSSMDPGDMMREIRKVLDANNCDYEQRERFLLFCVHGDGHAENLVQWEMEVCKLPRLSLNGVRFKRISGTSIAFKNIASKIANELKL

MAP kinase-activated protein kinase 3 (Homo sapiens), sequence (Q16644 whole entry, looked up): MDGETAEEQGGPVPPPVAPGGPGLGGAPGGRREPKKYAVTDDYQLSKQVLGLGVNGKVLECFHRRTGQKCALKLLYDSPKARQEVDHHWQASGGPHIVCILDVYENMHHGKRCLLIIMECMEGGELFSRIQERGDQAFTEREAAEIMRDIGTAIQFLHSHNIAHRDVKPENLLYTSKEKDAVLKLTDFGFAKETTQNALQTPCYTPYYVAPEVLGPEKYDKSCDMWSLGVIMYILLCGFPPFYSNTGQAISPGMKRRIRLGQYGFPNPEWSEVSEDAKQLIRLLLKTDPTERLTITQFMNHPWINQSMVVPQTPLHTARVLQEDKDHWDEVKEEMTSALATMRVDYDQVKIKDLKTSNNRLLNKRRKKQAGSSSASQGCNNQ
Calcium/calmodulin-dependent protein kinase type II subunit alpha (Homo sapiens), sequence (Q9UQM7 whole entry): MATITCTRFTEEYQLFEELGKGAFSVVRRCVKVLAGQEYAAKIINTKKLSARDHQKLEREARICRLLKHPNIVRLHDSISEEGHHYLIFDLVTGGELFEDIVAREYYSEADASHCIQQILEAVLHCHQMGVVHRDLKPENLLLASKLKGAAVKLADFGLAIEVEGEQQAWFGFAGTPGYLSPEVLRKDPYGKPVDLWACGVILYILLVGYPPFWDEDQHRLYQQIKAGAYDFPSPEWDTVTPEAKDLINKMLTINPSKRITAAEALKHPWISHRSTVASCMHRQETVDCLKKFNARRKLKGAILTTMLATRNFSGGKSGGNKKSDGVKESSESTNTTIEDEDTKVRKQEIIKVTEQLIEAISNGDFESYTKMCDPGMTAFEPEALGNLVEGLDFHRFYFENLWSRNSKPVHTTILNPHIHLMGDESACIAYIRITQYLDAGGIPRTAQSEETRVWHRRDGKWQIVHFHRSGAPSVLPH
Death-associated protein kinase 1 (Homo sapiens), sequence (P53355 whole entry, looked up): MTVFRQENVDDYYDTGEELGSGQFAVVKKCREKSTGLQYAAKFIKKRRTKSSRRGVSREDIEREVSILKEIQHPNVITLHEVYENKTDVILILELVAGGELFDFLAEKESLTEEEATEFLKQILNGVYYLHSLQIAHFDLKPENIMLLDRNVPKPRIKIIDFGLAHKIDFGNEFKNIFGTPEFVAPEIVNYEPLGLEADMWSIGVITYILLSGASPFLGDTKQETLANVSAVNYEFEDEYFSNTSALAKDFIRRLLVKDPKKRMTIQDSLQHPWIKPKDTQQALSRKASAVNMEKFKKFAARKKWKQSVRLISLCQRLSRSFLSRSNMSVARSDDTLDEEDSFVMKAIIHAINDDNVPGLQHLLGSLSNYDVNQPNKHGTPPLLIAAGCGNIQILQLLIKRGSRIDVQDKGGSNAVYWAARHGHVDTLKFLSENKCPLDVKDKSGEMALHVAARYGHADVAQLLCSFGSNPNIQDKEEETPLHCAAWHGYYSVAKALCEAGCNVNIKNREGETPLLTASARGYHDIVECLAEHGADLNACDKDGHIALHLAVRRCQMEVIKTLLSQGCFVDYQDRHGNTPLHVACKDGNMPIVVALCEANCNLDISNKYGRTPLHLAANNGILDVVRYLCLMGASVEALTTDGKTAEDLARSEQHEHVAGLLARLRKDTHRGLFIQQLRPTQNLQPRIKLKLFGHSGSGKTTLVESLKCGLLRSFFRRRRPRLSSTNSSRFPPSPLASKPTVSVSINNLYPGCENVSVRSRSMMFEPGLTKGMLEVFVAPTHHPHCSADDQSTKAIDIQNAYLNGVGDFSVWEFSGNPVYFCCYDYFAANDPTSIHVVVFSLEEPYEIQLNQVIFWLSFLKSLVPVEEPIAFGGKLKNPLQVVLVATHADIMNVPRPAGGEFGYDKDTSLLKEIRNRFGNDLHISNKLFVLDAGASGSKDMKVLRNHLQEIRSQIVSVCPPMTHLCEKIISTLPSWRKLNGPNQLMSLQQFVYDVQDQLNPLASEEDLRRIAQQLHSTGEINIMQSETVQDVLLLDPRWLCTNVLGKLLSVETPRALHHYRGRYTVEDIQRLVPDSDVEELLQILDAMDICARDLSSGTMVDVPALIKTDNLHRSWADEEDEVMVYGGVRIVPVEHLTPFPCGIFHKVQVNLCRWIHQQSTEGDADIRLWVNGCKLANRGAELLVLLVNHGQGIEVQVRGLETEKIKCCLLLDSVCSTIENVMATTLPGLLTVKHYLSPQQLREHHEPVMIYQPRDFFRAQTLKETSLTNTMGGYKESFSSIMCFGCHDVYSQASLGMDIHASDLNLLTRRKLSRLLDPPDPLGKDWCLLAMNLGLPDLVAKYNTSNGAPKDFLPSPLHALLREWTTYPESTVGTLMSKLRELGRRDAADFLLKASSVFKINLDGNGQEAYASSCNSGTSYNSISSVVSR

Turning to `N#Cc1c(NC(=O)c2ccccc2F)sc2c1CCCC2`, the inhibition in [1] was -0.29%; in assay [2], -2.56%; in assay [3] it was 1.91%; in [4] it was 0.87%; in assay [5] it was 1.11%; in assay [6], -0.69%. The inhibition is -3.66% in [7]; -0.83% in assay [8]; -2.63% in assay [9]; -1.42% in assay [10]; -2.35% in assay [11]; -1.75% in assay [12]. The inhibition was 0.7% in assay [13]; -1.29% in [14]; -0.76% in assay [15]; -0.73% in assay [16]; -1.26% in [17]; 1.09% in assay [18]. Besides, the inhibition in [19] is 2.84%; in assay [20] it was -2.32%.
Turning to `CCOc1nccc2c1nc(-c1nonc1N)n2CC`, the inhibition was 2.47% in [1]; 1.48% in assay [2]; 3.36% in assay [3]; -4.15% in assay [4]; -3.33% in [5]; 4.09% in assay [6]. Besides, the inhibition came out at 5.94% in assay [7]; 2.06% in assay [8]; 3.78% in assay [9]; 3.66% in [10]; 3.18% in assay [11]; 0.43% in assay [12]. Besides, the inhibition was 1.18% in assay [13]; 2.38% in assay [14]; 2.83% in assay [15]; 3.14% in [16]; 2.96% in assay [17]; 2.58% in assay [18]. The results for the inhibition in assay [19] and in [20] were 9.64% and 1.53%, respectively.
`Cc1cc(-c2ccccn2)cc(C)c1/C=C/c1cncc(-c2nn[nH]n2)c1`: the inhibition in assay [1] was 1.59%; in [2], 2.75%; in assay [3], 5%; in assay [4], -1.17%; in assay [5], -1.4%; in assay [6], 4.62%. Also, the inhibition in [7] is 4.81%; in assay [8] it was 2.62%; in [9] it was 4.43%; in assay [10], 6.16%; in [11] it was 4.15%; in [12], -0.19%. Also, the inhibition in assay [13] stood at 1.55%; in [14], 2.23%; in assay [15] it was 2.74%; in [16], 4.19%; in assay [17] it was 6.94%; in assay [18] it was 1.24%. The figures for the inhibition in assay [19] and in [20] were 4.82% and 2.15%, respectively.
As to `Cc1ccc(Nc2ccnc(Nc3cccc(C(N)=O)c3)n2)cc1O`, the inhibition in assay [1] is 3.19%; in [2] it was 2.94%; in assay [3], 5.54%; in assay [4], -0.64%; in [5] it was -0.14%; in assay [6] it was 1%. The inhibition is 2.08% in assay [7]; 2.56% in assay [8]; 12.8% in assay [9]; 1.62% in assay [10]; 0.43% in assay [11]; -4.04% in assay [12]. In addition, the inhibition in assay [13] was found to be 0.3%; in assay [14], 1.02%; in [15], 0.74%; in assay [16], 3.05%; in [17], 7.65%; in assay [18], 2.3%. Besides, the inhibition in assay [19] was found to be 6.45%; in assay [20] it was 4.15%.
With `CN(C)C(=O)O[C@H]1CN[C@H](C#Cc2cc3ncnc(Nc4ccc(OCc5cccc(F)c5)c(Cl)c4)c3s2)C1`, the inhibition amounted to 1.77% in assay [1]; 2.42% in [2]; 2.41% in assay [3]; 1.15% in [4]; 0.23% in assay [5]; 0.86% in assay [6]. In addition, the inhibition in assay [7] was 2.73%; in [8], 1.56%; in [9], 3.31%; in assay [10], 1.79%; in assay [11], 2.24%; in assay [12] it was -0.33%. The inhibition in assay [13] turned out to be 2.04%; in [14], 1.5%; in assay [15], 0.84%; in assay [16], 2.84%; in assay [17], 2.58%; in [18], 2.51%. In addition, the inhibition in assay [19] was 2.11%; in [20] it was 2.14%.
As for `Cc1ccc2c(-c3ccnc(Nc4cccc(C(F)(F)F)c4)n3)c(-c3ccccc3)nn2n1`, the inhibition in [1] was 1.98%; in assay [2], 2.93%; in assay [3] it was 5.15%; in [4], 1.16%; in assay [5] it was 3.52%; in [6] it was -6.21%. Moreover, the inhibition was -9.83% in assay [7]; -3.6% in [8]; -3.73% in assay [9]; -4.51% in [10]; -5.56% in [11]; 0.64% in [12]. Further, the inhibition is 2.53% in assay [13]; -1.16% in [14]; -0.78% in [15]; 15.6% in assay [16]; 27.2% in [17]; 1.58% in [18]. Moreover, the inhibition in assay [19] was 4.76%; in [20], -0.41%.
